Assay outcomes (PubChem)
PGE2 EP2 inh – human EP2 receptor antagonists, primary screen, TR-FRET cAMP, C6 glioma cells | C6 glioma cells expressing human EP2; cells stimulated with saturating PGE2 | inhibition, % at 25 µM | AID 1422, 2008 | actives 0.52% (n = 260,000);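 active = percent inhibition above 40 after rounding to a whole number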;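 note: rat C6 glioma host cells with rolipram phosphodiesterase inhibitor present; the protocol text gives 20 µM as final concentration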
Target sequence (P43116 whole entry, looked up): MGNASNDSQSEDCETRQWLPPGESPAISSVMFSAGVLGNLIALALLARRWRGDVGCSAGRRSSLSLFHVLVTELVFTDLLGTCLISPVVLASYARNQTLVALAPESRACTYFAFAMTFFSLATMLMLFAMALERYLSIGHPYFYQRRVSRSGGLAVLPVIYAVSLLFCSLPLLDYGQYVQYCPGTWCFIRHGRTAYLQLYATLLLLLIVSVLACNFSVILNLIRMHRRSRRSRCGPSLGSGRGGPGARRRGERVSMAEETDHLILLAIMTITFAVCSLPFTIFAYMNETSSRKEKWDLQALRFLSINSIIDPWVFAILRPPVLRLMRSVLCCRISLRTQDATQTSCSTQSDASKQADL
PERK inhibitor – block of dimerizer-induced PERK translation repression, primary screen, PERK inhibitor project, CHO PERK-DD cells, SEAP luminescence, HTS | actives 0.17% (n = 220,000) | AID 1416, 2008 | CHO PERK-DD fusion, SEAP luminescence translation reporter | inhibition, % at 5.6 µM | Eukaryotic translation initiation factor 2-alpha kinase 3 (Homo sapiens), Q9NZJ5;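 active = inhibition above the mean inhibition of all tested compounds plus 3 SD, set separately per screening campaign, cut at about 2.9% in these data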;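 note: PERK kinase domain activated by AP20187 dimerizer at 100 nM; 0% = DMSO with dimerizer and 100% = rapamycin at 8.4 µM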
eIF4E 4G PPI – eIF4E–eIF4G protein interaction inhibitors, primary screen, biochemical, uHTS, TR-FRET, eIF4GI fragment | TR-FRET eIF4E-eIF4GI(517-606) binding, 2 h | inhibition, % at 21.7 µM | actives 0.37% (n = 220,000);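 active = inhibition above about 30%, limit read from the data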;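 note: 0% = full FRET control wells and 100% = background wells lacking eIF4GI fragment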
EP2 modulator – EP2 receptor modulators, cAMP readout, primary screen, cell-based, HTRF cAMP, PGE2 stimulation. Prostaglandin E2 receptor EP2 subtype (Homo sapiens), P43116. EP2-expressing cells, cAMP HTRF FRET, PGE2 co-stimulation. induction, % at 25 µM. actives 0.83% (n = 260,000);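 active = compounds whose cAMP rise, as percent of the full-agonist control response, exceeds 60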;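 note: rat C6 glioma line stably carrying human EP2 under a CMV promoter; the protocol text gives 20 µM as final concentration; 100% = response of wells given 1 µM PGE2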
Numbers without * were called inactive; nt = not tested or not shown; [ ] = dose if it differs, or a comment. Rows were chosen to be rich in hits. Some 1.8% of all compounds tested hit in one or more screens of this group.

SMILES | PGE2 EP2 inh | PERK inhibitor | eIF4E 4G PPI | EP2 modulator
COc1ccc(-n2cccc2/C=C2\C(=N)N3N=C(c4ccco4)SC3=NC2=O)cc1 | 6 | 1 | 46* | -15
CC(=O)N1CCN(c2nc(CC(C)C)c3c(c2C#N)CCC3)CC1 | nt | 0 | 6 | 24
C[C@@H]1CC[C@@]23CCC4(C)[C@@](C=CC5[C@@]6(C)CCC(=O)C(C)(C)C6CC[C@]54C)(OC2=O)C3[C@H]1C (some centres undefined) | 12 | nt | nt | 17
CNc1nc2c(C)cccn2c(=O)c1C=NCc1ccccc1 | nt | 1 | -3 | 61*
N/C(=N\OC(=O)c1cccs1)C1(c2ccc(Cl)cc2Cl)CC1 | 54* | 2 | 7 | -35
CCCn1c(C)nc2c(c1=O)c1nc3ccccc3nc1n2CCc1ccccc1 | nt | 1 | nt | nt
CC1CC(C)CN(C(=O)C(Cc2ccccc2)n2cccc2)C1 (centres undefined) | 8 | -1 | 7 | 62*
CCOC(=O)c1ccc(NC(=O)CSc2nnc(Cn3nnc4ccccc43)n2C)cc1 | 6 | nt | nt | -13
COc1c(C)cc(Br)cc1C(=O)Nc1ccc(Cc2ccncc2)cc1 | 11 | -1 | 3 | 64*
CCCC(=O)N1CCCC(c2nc3c(nnn3Cc3cc(C)ccc3C)c(=O)[nH]2)C1 (centres undefined) | 15 | nt | nt | 64*
CC(C)c1nc(SCC(=O)c2ccc(F)cc2)c2ccccc2n1 | 8 | 1 | 6 | 63*
CC(=O)Nc1cccc(NC(=O)Nc2ccc(C(C)=O)cc2)c1 | 11 | 0 | 4 | 10
COc1ccc(CNC(=O)c2nn(C)cc2[N+](=O)[O-])cc1 | 12 | nt | nt | -11
C/C(=N/NC(=O)C1COc2ccccc2O1)c1ccc(Br)s1 (centres undefined) | 7 | 1 | 98* | 56
COCCCN1C(=O)/C(=C\c2ccc3c(c2)OCO3)C(C(=O)OC)=C1C | 4 | 3.2* | -1 | -5
COc1ccc2c(c1)cc(C)c1nnc(SCC(=O)Nc3sc4c(c3C#N)CCC(C)C4)n12 (centres undefined) | 11 | nt | nt | 13
COc1ccc(/C=N/n2cnc3c([nH]c4ccccc43)c2=O)cc1CO | 10 | -1 | 2 | -4
O=C(CCn1[nH]c(=O)c2ccccc2c1=O)NCCO | -3 | 0 | 35* | 10
COc1ccc(N=c2ssnc2Cl)cc1 | 76* | 0 | 30* | -72
COc1ccc(F)c(C2C3CN(C(=O)OC(C)(C)C)CC=C3C(C#N)=C(N)C2(C#N)C#N)c1 (centres undefined) | 10 | nt | nt | -46
COc1ccc(OC2C(=O)N(Cc3ccc(F)cc3)C2c2ccc3c(c2)OCO3)cc1 (centres undefined) | 16 | nt | nt | 53
O=S(=O)(/C=C/c1ccccc1)NC1CCCCCC1 | 5 | 2 | 0 | 8
CN1CCN(c2ccc3nc(-c4ccc5nc(-c6ccc(O)cc6)[nH]c5c4)[nH]c3c2)CC1 | 49* | nt | nt | 28
COc1cccc(Nc2nc(-c3sc(NC(=O)c4ccccc4)nc3C)cs2)c1 | 27 | -1 | -12 | 9
CCOc1cccc(/C(O)=C2/C(=O)C(=O)N(Cc3ccco3)C2c2cccnc2)c1 (centres undefined) | 10 | nt | nt | 11
SMILES | PGE2 EP2 inh | PERK inhibitor | eIF4E 4G PPI | EP2 modulator
CC(C)N1CC=C2C(C1)C(c1ccc(Cl)cc1)C(C#N)=C(N)C2(C#N)C#N (centres undefined) | 10 | nt | nt | 79*
CC(C)C1=C[C@@]23CC[C@@H]4[C@](C)(CCC[C@@]4(C)C(=O)O)[C@@H]2C[C@@H]1[C@H](C(=O)O)[C@@H]3C(=O)O | 50* | nt | nt | 5
COc1ccc2nc(NC(=O)c3cc(C)ccc3C(=O)O)sc2c1 | 8 | nt | nt | -4
CCc1ccccc1OCC(=O)Nc1ccc(S(=O)(=O)Nc2nccs2)cc1 | 13 | nt | nt | 6
CCCc1nc(SCC(=O)Nc2nc3c(s2)CCCC3)c2ccccc2n1 | nt | -1 | -13 | 59
C/C(CC(=O)Nc1ccc(Cl)cc1Cl)=N\NC(=O)c1ccncc1 | 9 | 3.1* | -5 | 2
COC(=O)[C@H]1CCc2ccccc2N1C(=O)c1ccco1 | nt | nt | nt | 47
Cc1ccc(S(=O)(=O)Nc2ccccc2C(=O)c2ccc(C)c(C)c2)cc1 | 45* | nt | nt | 4
Cc1ccc2c(c1C)NC(C)CC2C (centres undefined) | 9 | 3.4* | -5 | 25
Cc1nnc(C)n1/N=C/c1ccccc1 | 5 | 1 | -5 | 27
COc1ccc(C2(C(=O)N3CCCC3c3nc(-c4ccncc4)n[nH]3)CCCC2)cc1 (centres undefined) | 2 | nt | nt | -5
COc1cc2oc(-c3ccc(O)cc3)cc(=O)c2c(O)c1OC | 20 | nt | 58* | 22
CCOC(=O)C1=C(C)NC(=S)N(C(C)=O)C1c1ccccc1 (centres undefined) | nt | 0 | -2 | 65*
Cn1c(=O)c2c(nc(N/N=C/c3ccccc3C(=O)O)n2C)n(C)c1=O | 44* | nt | nt | 17
CCc1cc(NCCCN2CCOCC2)n2nc3nc(C)cc(C)c3c2n1 | nt | nt | nt | -45
COc1ccccc1NC(=O)Nc1nnc(-c2ccco2)s1 | nt | 0 | 3 | -19
CCOC(=O)c1sc2nc(N3CCOCC3)c3c(c2c1N)CCCC3 | 13 | 1 | 2 | 14
Cc1ccc(N=Nc2ccc(O)c3ncccc23)cc1 | 5 | 1 | -6 | -11
CN(c1ccc(C(=O)N2CCOCC2)cc1)S(C)(=O)=O | 146* | 0 | nt | -8
O=c1oc2ccccc2c2c1nnn2C1CCN(Cc2ccccc2)CC1 | 74* | nt | nt | -91
O=C(N/N=C/c1ccccc1)c1cc(-c2ccc3c(c2)OCO3)n[nH]1 | 10 | 1 | 3 | -43
O=C(Cn1nnc2ccccc2c1=O)NCC1CCC(C(=O)O)CC1 (centres undefined) | 6 | 3.2* | 2 | -31
CNC(=O)C1CCN(C(=O)c2cccs2)CC1 | 3 | nt | nt | -22
CCOC(=O)C(=O)NNc1ccc(F)cc1 | 6 | 1 | 31* | -3
O=C1c2ccccc2-c2ccc(N=[N+]([O-])c3ccc4c(c3)C(=O)c3ccccc3-4)cc21 | 51* | nt | nt | 0
CC1=CC(=O)C(C(C)C)=C/C1=N/OS(=O)(=O)c1ccccc1 | 13 | -2 | -5 | -20
CSc1n[nH]c2nc3c(c(=O)n12)C1(CCCCC1)Cc1ccccc1-3 | 16 | 0 | 9 | -11
Oc1ccc(Cl)cc1/C=C/c1ccc2cccc(O)c2n1 | 6 | -1 | 4 | -56
c1ccc(CCN(Cc2ccccc2)Cc2nc(C3CC3)no2)cc1 | 11 | 2 | 0 | 62*
